Consider 1 compound from PubChem BioAssay (NCATS).

Records with an inconclusive call do not appear. The source made the active and inactive calls. Unless noted, the call rests on the fitted dose curve; in most records, active means well fitted curve in the direction sought with a large enough effect; inconclusive means small, poorly fitted or top-dose-only effect, or another doubt; inactive means no such curve, though single readings can be large; an effect the other way counts as inactive or inconclusive.

Experiment [1] in a line: Cell Viability - LYMP1-002 - Assay at 40 hr (AID 994).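 Further: 0% = DMSO only and full inhibition = 92 µM tetraoctylammonium bromide; nearly all actives have a fitted effect of over 60% in size.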 Put shortly: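 LYMP1-002 human lymphoblastoid cells (2500/well, complete medium) were treated with compounds for 40 hr at 37 C. Intracellular ATP was measured by CellTiter-Glo luminescence, and AC50 values came from Hill-equation fits of concentration-response data; tetraoctylammonium bromide was the positive control.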

Experiment [2] in a line: qHTS Assay for Lipid Storage Modulators (AID 1519; calls by dose curve). Particulars: Drosophila S3 cells, BODIPY lipid droplet/cell ratio, laser cytometry, cells loaded with oleic acid. Put shortly:
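Cells seeded at 5,000 per well were treated with compounds over a concentration series and loaded with oleic acid (400 uM, as added). Lipid droplet fluorescence (488 nm excitation, 500-530 nm channel) was read by laser-scanning cytometry and normalized to 20 uM Triacsin C.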

In experiment [3] the target is Estrogen receptor (Homo sapiens) (UniProt P03372). The experiment in a line: qHTS assay for small molecule agonists of estrogen receptor alpha signaling (AID 588514; calls by dose curve;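 further: 0% = vehicle only and 100% = reference agonist; nearly all actives have a fitted effect of over 70% in size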). In short, it runs like this: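 ER-alpha-UAS-bla GripTite HEK293 cells, 5000/well in 2% charcoal/dextran-stripped FBS medium, treated with compound titrations 18 h at 37 C. CCF4 beta-lactamase read by fluorescence after 2 h RT; normalised to 20 nM 17-beta-estradiol (100%) and DMSO (0%), Hill fit for EC50 and efficacy.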
Chain of Estrogen receptor (Homo sapiens) (P03372 whole entry, looked up): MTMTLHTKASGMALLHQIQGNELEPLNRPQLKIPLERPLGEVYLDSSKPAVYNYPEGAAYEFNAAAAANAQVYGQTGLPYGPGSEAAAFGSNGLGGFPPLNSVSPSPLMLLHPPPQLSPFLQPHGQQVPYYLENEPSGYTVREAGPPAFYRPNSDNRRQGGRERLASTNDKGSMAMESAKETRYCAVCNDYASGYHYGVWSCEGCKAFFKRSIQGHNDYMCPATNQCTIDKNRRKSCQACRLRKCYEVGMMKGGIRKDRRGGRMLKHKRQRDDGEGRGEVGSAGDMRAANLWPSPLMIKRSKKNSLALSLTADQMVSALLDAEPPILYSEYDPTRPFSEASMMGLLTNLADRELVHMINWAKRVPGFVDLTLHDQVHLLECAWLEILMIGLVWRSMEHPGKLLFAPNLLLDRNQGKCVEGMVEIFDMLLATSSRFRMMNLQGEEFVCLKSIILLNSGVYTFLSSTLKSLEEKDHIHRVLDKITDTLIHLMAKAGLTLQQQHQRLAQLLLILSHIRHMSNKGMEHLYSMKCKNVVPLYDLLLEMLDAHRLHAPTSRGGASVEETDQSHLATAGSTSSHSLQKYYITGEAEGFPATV

Experiment [4] concerns the target Androgen receptor (Homo sapiens) (UniProt P10275). Briefly: qHTS assay for small molecule antagonists of androgen receptor signaling (AID 588516; active means well fitted curve in the direction sought with a large enough effect in the signal ratio, with a control signal flat, not every such curve was filed as active; the % refers to the signal ratio; further: on the % scale 0 is the no-effect control and ±100 the full control effect). In short, it runs like this:
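AR-UAS-bla GripTite HEK 293 cells (2000/well) treated with compound titrations plus 10 nM R1881 for 16 h at 37C. Beta-lactamase read by CCF4 FRET (460/530 nm); IC50 from Hill fits, normalized to R1881 and DMSO control wells.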
(In general: Quantitative high-throughput screening tests each substance at several concentrations.)

The target of experiment [5] is Glucocorticoid receptor (Homo sapiens) (UniProt P04150). The experiment in a line: qHTS assay for small molecule agonists of glucocorticoid receptor signaling (AID 588532; active means well fitted curve in the direction sought with a large enough effect in the signal ratio, with a control signal flat; the % refers to the signal ratio;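 further: 100% = dexamethasone at 0.1 µM and 0% = DMSO only wells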). The settings on record: HeLa MMTV-bla, beta-lactamase ratio, agonist, 18 h; stronger effect = higher value; percent of dexamethasone control, DMSO zero. Put shortly:
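Cells were plated and rested 3-5 h at 37 C, compounds were added in titration and incubated 18 h, then CCF4 substrate was loaded for 2 h at RT before reading blue/green fluorescence. EC50 came from Hill-equation fitting.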

The target is the same in experiment [6]. The experiment in a line: qHTS assay for small molecule antagonists of glucocorticoid receptor signaling (AID 588533; active means well fitted inhibition curve with a large enough effect in the signal ratio, with a control signal flat, not every such curve was filed as active; the % refers to the signal ratio;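 further: cells stimulated with 2 nM dexamethasone as agonist; on the % scale 0 is the no-effect control and ±100 the full control effect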). In short, it runs like this: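 Antagonist-mode qHTS: compound titrations added to GRE-bla HeLa cells, then dexamethasone 2 nM final; 18 h, 37 C. CCF4 FRET fluorescence normalized to dexamethasone and DMSO; IC50 from Hill fit.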
Experiment [7] can be described thus: qHTS assay for small molecule antagonists of retinoid X receptor alpha signaling (AID 588546; active means well fitted inhibition curve with a large enough effect in the signal ratio, with a control signal flat, not every such curve was filed as active; the % refers to the signal ratio;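 further: cells stimulated with 9-cis-retinoic acid as agonist; on the % scale 0 is the no-effect control and ±100 the full control effect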). The settings on record: HEK293T RXRa-UAS-bla, beta-lactamase ratio, antagonist mode; measured here: W530 green channel, cytotoxicity proxy. Put shortly: (§1)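 Beta-lactamase reporter inhibition, read as CCF4 fluorescence ratio (ex 405, em 460/530 nm) after 2 h at RT. HEK293T UAS-bla cells, 2500/well, were stimulated with 9-cis-RA at 500 or 100 nM final alongside test compound for 18 h at 37 C.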

Experiment [8] deals with Retinoic acid receptor RXR-alpha (Homo sapiens) (UniProt P19793). Described as above. The settings on record: HEK293T RXRa-UAS-bla, beta-lactamase ratio, antagonist mode. Put shortly: as §1
Chain of Retinoic acid receptor RXR-alpha (Homo sapiens) (P19793 whole entry, looked up): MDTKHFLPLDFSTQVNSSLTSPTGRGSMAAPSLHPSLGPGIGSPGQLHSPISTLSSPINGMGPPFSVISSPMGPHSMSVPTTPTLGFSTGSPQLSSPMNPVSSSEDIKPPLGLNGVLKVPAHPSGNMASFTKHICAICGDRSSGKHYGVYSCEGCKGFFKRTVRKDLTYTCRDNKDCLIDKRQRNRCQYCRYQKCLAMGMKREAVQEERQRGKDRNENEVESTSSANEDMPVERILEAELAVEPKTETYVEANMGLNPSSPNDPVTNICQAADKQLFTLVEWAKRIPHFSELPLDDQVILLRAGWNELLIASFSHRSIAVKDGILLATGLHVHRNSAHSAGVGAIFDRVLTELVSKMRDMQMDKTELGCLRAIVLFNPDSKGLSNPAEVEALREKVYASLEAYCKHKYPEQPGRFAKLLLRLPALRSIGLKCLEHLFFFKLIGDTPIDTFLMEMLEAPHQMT
The nature of experiment [9]: qHTS assay for small molecule disruptors of the mitochondrial membrane potential - 1 hr assay (AID 651754; calls by dose curve; further: on the % scale 0 is the no-effect control and ±100 the full control effect; nearly all actives have a fitted effect of over 35% in size). Put shortly: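 HepG2 cells, attached overnight, were exposed to compound for 1 hr at 37C, then stained 30 min with a potentiometric dye. Ratio of red aggregate (590nm) to green monomer (535nm) fluorescence reports membrane potential; collapse shifts signal toward green.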

Experiment [10] is described as follows: qHTS assay for small molecule disruptors of the mitochondrial membrane potential - 5 hr assay (AID 651755; calls by dose curve; further: on the % scale 0 is the no-effect control and ±100 the full control effect; nearly all actives have a fitted effect of over 40% in size). In short, it runs like this:
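HepG2 cells (2,000/well), attached overnight, exposed to compound 5 hr at 37C, then Mito-MPS dye 30 min. Fluorescence read for monomers (490/535 nm) and aggregates (540/590 nm).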

Experiment [11] concerns the target Tumor necrosis factor (Homo sapiens) (UniProt P01375). Briefly: qHTS assay to identify small molecules that stimulate Tumor Necrosis Factor-alpha (TNF-alpha) secretion (AID 651757; active means well fitted curve in the direction sought with a large enough effect in the signal ratio; the % refers to the signal ratio; further: 0% is about no effect). In short, it runs like this:
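THP-1 cells (3000/well) exposed to compounds 17 hrs at 37 C. Secreted TNF-alpha detected by HTRF with cryptate- and XL665-labeled anti-TNF-alpha antibodies after 3 hr at room temperature.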

A short description of experiment [12]: qHTS assay to identify small molecules that stimulate interleukin-8 (IL-8) secretion (AID 651758; active means well fitted activation curve with a large enough effect in the signal ratio; the % refers to the signal ratio; further: 0% is about no effect). In short, it runs like this:
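THP-1 cells (2000/well) exposed to compound 16 h at 37 C; secreted IL-8 then detected by HTRF with cryptate- and XL665-labelled anti-IL-8 antibody pair after 1-3 h at room temperature.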

Experiment [13] is described as follows: qHTS assay for environmental chemicals that activate the Aryl hydrocarbon Receptor (AhR) signaling pathway (AID 651777). Further: % of control where 0% means no effect; nearly all actives have a fitted effect of over 15% in size. Particulars: 1A2-DRE human hepatoma cells, luciferase, 24 h; stronger effect = higher value. In short, it runs like this:
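Luminescence read-out: One-Glo added for 30 min at RT after 24 hr compound treatment (37 C, 5% CO2) of human hepatoma cells expressing a DRE/CYP1A2 promoter–luciferase reporter; increased signal indicates AhR activation.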

Experiment [14] deals with Peroxisome proliferator-activated receptor alpha (Homo sapiens) (UniProt Q07869). The experiment in a line: qHTS assay for small molecule agonists of the peroxisome proliferator-activated receptor alpha (PPARalpha) signaling pathway (AID 651778). Further: % of control where 0% means no effect. The settings on record: PathHunter PPARalpha complementation, chemiluminescence, 6 h; stronger effect = higher value. In short, it runs like this:
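Enzyme-fragment complementation assay in which ligand-bound PPARalpha translocates and forms an active enzyme that generates chemiluminescence. Cells were plated overnight, exposed to compound for 6 hr at 37 C, and then given detection reagent for 60 min at room temperature.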

Experiment [15] in a line: qHTS assay for small molecule agonists of the antioxidant response element (ARE) signaling pathway measured by Nrf2-dependant transcriptional activity (AID 720636; active means well fitted curve in the direction sought with a large enough effect in the repeat runs; an effect the other way counts as inactive or inconclusive;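 further: HepG2 cells with an ARE-driven luciferase reporter; % of control where 0% means no effect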). Put shortly: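 HepG2 ARE-luc reporter line, 1% dialyzed FBS; 6 hr attachment at 37 C, compound pinned in, 16 hr at 37 C/5% CO2; ONE-Glo, 30 min RT, luminescence read.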
A short description of experiment [16]: qHTS assay for small molecule antagonists of the retinoid-related orphan receptor gamma (ROR-gamma) signaling pathway - cell viability counter screen (AID 720652; active means well fitted curve in the direction sought with a large enough effect in the repeat runs; an effect the other way counts as inactive or inconclusive;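 further: CHO reporter cells with doxycycline-induced ROR-gamma expression; compound exposure lasted 16 hr before ATP read; on the % scale 0 is the no-effect control and ±100 the full control effect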). In short, it runs like this: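 CHO cells carrying TET-inducible ROR and RORE-luciferase reporter, plated 5 hr, then dosed with compound plus doxycycline. After 16 hr at 37 C, viability read as intracellular ATP by CellTiter-Glo luminescence.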

A short description of experiment [17]: qHTS assay for small molecule agonists of the antioxidant response element (ARE) signaling pathway measured by Nrf2-dependant transcriptional activity - cell viability counter screen (AID 720653; active means well fitted curve in the direction sought with a large enough effect in the repeat runs; an effect the other way counts as inactive or inconclusive; further: on the % scale 0 is the no-effect control and ±100 the full control effect). The settings on record: ARE-bla HepG2 viability, CellTiter-Glo ATP luminescence, 16 h; stronger effect = lower value. Put shortly: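 ARE-bla HepG2 cells treated with compounds for 16 h at 37C; this counter screen measures viability as intracellular ATP by CellTiter-Glo luminescence after 30 min at room temperature.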

Experiment [18] can be described thus: qHTS assay for cell viability of HEK293 cells (AID 743288). Further: on the % scale 0 is the no-effect control and ±100 the full control effect; nearly all actives have a fitted effect of over 50% in size. Particulars: ATP luminescence (CellTiter-Glo), 18 h, stronger effect = lower value. Put shortly:
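Parental HEK293 cells, 2,000 per well, preincubated at least 5 h at 37 C, then exposed to compounds in DMSO for 18 h at 37 C. Viability by CellTiter-Glo ATP luminescence after 30 min at room temperature.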

A short description of experiment [19]: qHTS assay for cell viability of the p53RE-bla HCT-116 cell line (AID 743292). Further: on the % scale 0 is the no-effect control and ±100 the full control effect; nearly all actives have a fitted effect of over 55% in size. Put shortly: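 Luminescent ATP quantitation (CellTiter-Glo) served as the viability read-out; reagent was added after 16 h compound exposure at 37 C and read after 30 min at room temperature. Cells: p53RE-bla HCT-116, 4,000 per well.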
Experiment [20] addresses Nuclear receptor subfamily 1 group I member 2 (Rattus norvegicus) (UniProt Q9R1A7). Briefly: qHTS assay for small molecule activators of the rat pregnane X receptor (rPXR) signaling pathway (AID 651751; call rule not given here; further: 0% is about no effect). The settings on record: rPXR reporter cells, luciferase (One-Glo), 24 h.

Chain of Glucocorticoid receptor (Homo sapiens) (P04150 whole entry, looked up): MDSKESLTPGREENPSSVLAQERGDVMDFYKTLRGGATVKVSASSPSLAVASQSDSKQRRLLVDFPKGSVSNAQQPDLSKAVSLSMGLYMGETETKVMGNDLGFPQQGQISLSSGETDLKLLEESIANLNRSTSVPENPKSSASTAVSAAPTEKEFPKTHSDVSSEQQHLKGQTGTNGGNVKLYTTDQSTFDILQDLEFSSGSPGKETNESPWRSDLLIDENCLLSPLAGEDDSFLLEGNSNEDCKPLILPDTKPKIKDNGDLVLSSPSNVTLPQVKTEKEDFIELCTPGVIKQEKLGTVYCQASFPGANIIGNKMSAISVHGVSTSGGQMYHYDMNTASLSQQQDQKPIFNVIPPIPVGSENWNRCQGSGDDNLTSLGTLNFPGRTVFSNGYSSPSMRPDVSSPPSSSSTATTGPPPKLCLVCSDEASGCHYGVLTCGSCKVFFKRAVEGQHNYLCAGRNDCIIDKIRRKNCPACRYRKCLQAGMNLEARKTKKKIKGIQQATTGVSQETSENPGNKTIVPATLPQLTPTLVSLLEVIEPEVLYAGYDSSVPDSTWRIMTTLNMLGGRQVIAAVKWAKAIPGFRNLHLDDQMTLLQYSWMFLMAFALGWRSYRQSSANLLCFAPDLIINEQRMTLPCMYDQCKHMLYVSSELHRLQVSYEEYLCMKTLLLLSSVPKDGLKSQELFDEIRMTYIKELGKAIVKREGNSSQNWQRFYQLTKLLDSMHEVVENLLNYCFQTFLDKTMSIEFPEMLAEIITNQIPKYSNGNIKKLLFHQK
Chain of Androgen receptor (Homo sapiens) (P10275 whole entry, looked up): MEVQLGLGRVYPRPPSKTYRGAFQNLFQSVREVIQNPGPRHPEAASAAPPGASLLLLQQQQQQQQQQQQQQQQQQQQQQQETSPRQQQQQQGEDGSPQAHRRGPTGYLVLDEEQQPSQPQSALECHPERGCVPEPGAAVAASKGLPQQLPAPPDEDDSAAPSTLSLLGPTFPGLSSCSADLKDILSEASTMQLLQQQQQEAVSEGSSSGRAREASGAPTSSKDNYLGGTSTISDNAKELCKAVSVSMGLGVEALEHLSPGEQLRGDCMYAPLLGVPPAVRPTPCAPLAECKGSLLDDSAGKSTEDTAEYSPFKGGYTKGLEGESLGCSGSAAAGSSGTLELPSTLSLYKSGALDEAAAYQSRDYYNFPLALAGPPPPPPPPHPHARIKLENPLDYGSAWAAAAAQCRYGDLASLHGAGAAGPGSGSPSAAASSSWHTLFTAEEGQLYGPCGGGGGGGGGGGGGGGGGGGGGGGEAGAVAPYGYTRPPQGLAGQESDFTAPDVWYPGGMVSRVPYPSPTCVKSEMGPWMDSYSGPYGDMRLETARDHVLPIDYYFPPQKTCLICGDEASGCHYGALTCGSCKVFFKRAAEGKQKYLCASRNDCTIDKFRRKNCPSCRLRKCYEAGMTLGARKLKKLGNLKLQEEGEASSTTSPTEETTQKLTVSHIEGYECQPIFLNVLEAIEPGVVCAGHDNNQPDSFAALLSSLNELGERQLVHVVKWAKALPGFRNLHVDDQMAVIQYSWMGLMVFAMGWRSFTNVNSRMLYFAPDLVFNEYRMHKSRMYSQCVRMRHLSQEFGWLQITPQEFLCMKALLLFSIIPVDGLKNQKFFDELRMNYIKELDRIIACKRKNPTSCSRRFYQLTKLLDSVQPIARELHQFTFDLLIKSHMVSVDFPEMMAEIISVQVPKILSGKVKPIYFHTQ
Chain of Peroxisome proliferator-activated receptor alpha (Homo sapiens) (Q07869 whole entry, looked up, the tested form may be a part): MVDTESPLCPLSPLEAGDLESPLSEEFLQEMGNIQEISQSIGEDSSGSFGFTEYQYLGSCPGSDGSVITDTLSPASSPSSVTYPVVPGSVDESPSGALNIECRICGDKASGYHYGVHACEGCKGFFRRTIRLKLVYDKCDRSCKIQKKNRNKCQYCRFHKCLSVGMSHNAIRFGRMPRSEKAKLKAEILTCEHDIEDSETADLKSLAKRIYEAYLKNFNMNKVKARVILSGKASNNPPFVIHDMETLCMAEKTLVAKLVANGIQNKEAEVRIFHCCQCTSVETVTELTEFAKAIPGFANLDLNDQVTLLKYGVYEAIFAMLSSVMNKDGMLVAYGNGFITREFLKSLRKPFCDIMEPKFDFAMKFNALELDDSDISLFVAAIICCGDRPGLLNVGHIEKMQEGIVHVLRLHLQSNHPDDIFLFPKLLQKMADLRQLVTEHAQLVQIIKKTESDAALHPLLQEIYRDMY
Chain of Nuclear receptor subfamily 1 group I member 2 (Rattus norvegicus) (Q9R1A7 whole entry, looked up): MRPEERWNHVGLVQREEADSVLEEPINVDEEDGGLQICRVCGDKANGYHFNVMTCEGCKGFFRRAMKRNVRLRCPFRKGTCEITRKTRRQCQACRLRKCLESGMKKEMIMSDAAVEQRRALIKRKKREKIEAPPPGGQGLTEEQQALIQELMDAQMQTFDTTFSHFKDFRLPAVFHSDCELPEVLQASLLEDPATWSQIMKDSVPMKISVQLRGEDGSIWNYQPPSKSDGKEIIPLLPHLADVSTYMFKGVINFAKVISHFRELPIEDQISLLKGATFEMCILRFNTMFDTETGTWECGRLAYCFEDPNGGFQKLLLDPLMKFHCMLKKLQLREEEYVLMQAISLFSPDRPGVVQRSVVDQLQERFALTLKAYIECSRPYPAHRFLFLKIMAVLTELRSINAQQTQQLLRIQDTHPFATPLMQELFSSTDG
Chain of Tumor necrosis factor (Homo sapiens) (P01375 whole entry, looked up): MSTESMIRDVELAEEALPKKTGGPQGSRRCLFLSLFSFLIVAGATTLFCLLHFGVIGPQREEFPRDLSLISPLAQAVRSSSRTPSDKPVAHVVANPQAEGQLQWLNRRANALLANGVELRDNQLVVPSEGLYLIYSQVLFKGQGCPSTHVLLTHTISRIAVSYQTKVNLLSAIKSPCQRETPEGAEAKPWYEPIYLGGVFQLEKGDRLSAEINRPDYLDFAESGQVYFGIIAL

Regarding `CN(C)CCOC(c1ccccc1)c1ccccc1` (tested in a mixture with another compound), the call in experiment [1], in experiment [3], in experiment [4], in experiment [6], in experiment [9] and in [10] was inactive. The call in experiment [11], in experiment [12], in experiment [15], in experiment [16] and in experiment [19] was inactive. Besides, in experiment [2] (at 25.7 µM (top of the series)), the activity change, negative = inhibition was -3.15% (inactive). The max response in experiment [2] (measured here: cell count channel max response) was -0.682%; in experiment [2] (measured here: lipid channel max response), -4.36%; in experiment [7] it was 3.3%; in experiment [8], -6.76% (inactive); in experiment [14], 0.237% (inactive); in experiment [17], -6.81% (inactive). The values for the max response in experiment [18] and in experiment [20] were 3.64% (inactive) and -6.62% (inactive), respectively. Moreover, the activation in experiment [5] was 1.99% (inactive); in [13] it was 0.508% (inactive).
